According to PubChem BioAssay (NCI):
The panel holds about 83,000 compounds, 20% with a hit somewhere; the sample as a whole holds those more often.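 96-well plates, one dose, 48 hours. Percent growth reported; active if below 10.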 A number with no mark means an inactive call. Activity calls are given as the source filed them.

Legend:
Assay in all cases: NCI-60 one-dose screen, 48 h (100 = growth as untreated, 0 = no growth, -100 = all killed)
Details in all cases: 10 µM unless noted
SK-MEL-2 melanoma = test system: SK-MEL-2 melanoma
EKVX NSCLC = test system: EKVX NSCLC
SN12C renal = test system: SN12C renal
UO-31 renal = test system: UO-31 renal
TK-10 renal = test system: TK-10 renal
ACHN renal = test system: ACHN renal
CAKI-1 renal = test system: CAKI-1 renal
A498 renal = test system: A498 renal
CCRF-CEM leukemia = test system: CCRF-CEM leukemia
MOLT-4 leukemia = test system: MOLT-4 leukemia
SR leukemia = test system: SR leukemia
RPMI-8226 leukemia = test system: RPMI-8226 leukemia
OVCAR-8 ovarian = test system: OVCAR-8 ovarian
OVCAR-5 ovarian = test system: OVCAR-5 ovarian
OVCAR-4 ovarian = test system: OVCAR-4 ovarian
IGROV1 ovarian = test system: IGROV1 ovarian
OVCAR-3 ovarian = test system: OVCAR-3 ovarian
HS 578T breast = test system: HS 578T breast
NCI/ADR-RES ovarian = test system: NCI/ADR-RES ovarian
SK-OV-3 ovarian = test system: SK-OV-3 ovarian

Row | SMILES | growth (SK-MEL-2 melanoma) | growth (EKVX NSCLC) [%] | growth (SN12C renal) | growth (UO-31 renal) | growth (TK-10 renal) | growth (ACHN renal) | growth (CAKI-1 renal) | growth (A498 renal) | growth (CCRF-CEM leukemia) | growth (MOLT-4 leukemia) | growth (SR leukemia) | growth (RPMI-8226 leukemia) | growth (OVCAR-8 ovarian) | growth (OVCAR-5 ovarian) [%] | growth (OVCAR-4 ovarian) [%] | growth (IGROV1 ovarian) [%] | growth (OVCAR-3 ovarian) | growth (HS 578T breast) | growth (NCI/ADR-RES ovarian) | growth (SK-OV-3 ovarian) [%]
1 | NC(N)=NS(=O)(=O)c1ccc(NC2=C(I)C(=O)c3ncccc3C2=O)cc1 | 106% | 105 | 101% | 75.1% | 118% | 93.2% | 90.4% | 97.2% | 107% | 103% | 104% | 104% | 97.2% | 112 | 93 | 97.5 | 95.3% | 103% | 94.1% | 
2 | CC1C(/C=N/NC(N)=S)C(C#N)(C#N)C1(C#N)C#N (stereo unspecified) | 114% | 104 | 105% | 82.4% | 118% | 103% | 91.8% | 103% | 96.5% | 88.8% | 85.6% | 96.6% | 101% | 116 |  | 109 | 107% | 91.7% | 110% | 95.8
3 | CCN1C(=O)N(CC)C2C1NN=c1s/c(=C\c3ccc(C(F)(F)F)cc3)c(=O)n12 (stereo unspecified) | 56.1% | 48.5 | 24.2% | 34.3% | 59.7% | 27.6% | 25.9% | 8.73% (active) | 5.13% (active) | 10.9% | 12.2% | 9.95% (active) | -2.79% (active) | 26.7 | 46 | 18.7 | 3.24% (active) | 18.4% | 2.84% (active) | 
4 | CC1=CC(c2ccco2)=C2C(N)=NNC2N1 (stereo unspecified) | 108% | 96.9 | 89.9% | 80.9% | 111% | 90.8% | 82.6% | 86.3% | 101% | 103% | 94.2% | 106% | 97.7% | 87.7 |  | 86.9 | 104% | 105% |  | 101
5 | COc1ccc2c(c1)/C(=N/c1n[nH]c(=S)s1)C(=O)N2 | 105% | 98.6 | 97.8% | 74.3% | 115% | 83.6% | 78.4% | 89.9% | 44.5% | 76.2% | 69.9% | 54.1% | 92.8% | 102 | 97.7 | 75.3 | 96.2% | 91.7% | 94% | 
6 | O=C1Nc2ccccc2/C1=C/c1cccn1C(=O)c1ccc(Cl)s1 | 86.7% | 22.6 | 86.2% | 65.1% | 50.6% | 47.7% | 64% | 67.4% | 26.6% | 30.3% | 27.8% | 52.5% | 75.3% | 66.5 | 15.3 | 38.6 | 38.8% | 70.8% | 74.3% | 
7 | COc1ccc(C(=O)Cn2c(C(=O)c3ccc(OC)cc3)nc3ccccc32)cc1 | 88.4% | 73.3 | 41% | 35.4% | 51.5% | 43.8% | 25.4% | 34.2% | 0.632% (active) | 15.6% | 16.4% | -7.09% (active) | 31.3% | 56.9 | 47.6 | 26.9 | -10.4% (active) | -12% (active) | -24.1% (active) | 
8 | C/C(Cc1ccc(Cl)cc1)=C(\c1ccc(OCCCN(C)C)cc1)c1ccc(OC(=O)Cc2ccccc2)cc1 | 100% | 101 | 105% | 96% | 98.4% | 107% | 97% | 113% | 83.6% | 77.3% | 77.3% | 105% | 113% | 105 | 107 | 106 | 101% | 105% | 103% | 
9 | CCO/C=N/C1=C(C#N)C(c2ccc(F)cc2)c2sc3c(F)cccc3c2O1 (stereo unspecified) | 2.27% (active) | 66.5 | 49.7% | 54.2% | 64.4% | 54% | 25.2% | 40.8% | 22.9% | 51.5% | 31.8% | 41.9% | 51.5% | 83.4 | 67.8 | 50.3 | 8.43% (active) | 24.4% | 25.6% | 
10 | C[C@H](CCCC(=O)NCC#CCN1CCN(C)CC1)[C@H]1CC[C@H]2[C@@H]3CC[C@@H]4CC(=O)CC[C@]4(C)[C@H]3CC[C@]12C | 103% | 93.5 | 86% | 64.5% | 99% | 105% | 108% | 75.4% | 81.2% | 84.3% | 48.3% | 86.7% | 94.6% | 93.3 | 98.4 | 92.2 | 91.5% | 81.8% | 93.5% | 
11 | C/C(=N\O)[C@@H]1CC[C@]2(CO)CC[C@]3(C)[C@H](CC[C@@H]4[C@@]5(C)CCCNC(C)(C)[C@@H]5CC[C@]43C)[C@@H]12 | 95.2% | 92.7 | 85.4% | 69.3% | 109% | 98.6% | 79.4% | 107% | 58.9% | 33.3% | 12.5% | 53.4% | 91.2% |  | 77.2 | 65.2 | 80.3% | 84.3% | 96.6% | 105
12 | C=C1C(=O)O[C@H]2[C@H]1CC/C(Cn1cc(CCC)nn1)=C\CC[C@@]1(C)O[C@@H]21 | 44.7% | 77.4 | 23.1% | 0.946% (active) | -15.9% (active) | -0.504% (active) | 5.35% (active) | 39% | -27.4% (active) | -1.09% (active) | 0.0381% (active) | 26.9% | 23.7% |  | 40.3 | 41 | 1.06% (active) | 69.1% | 73.1% | 111
13 | COC(=O)CCC/C=C\C[C@H]1C=CC(=O)/C1=C/C[C@@H](O)C/C=C\CC(F)(F)F | -3.66% (active) | 47.1 | -6.2% (active) | -68.9% (active) | -2.5% (active) | -47.7% (active) | 1.42% (active) | 109% | -9.32% (active) | 2.73% (active) | 4% (active) | -11.8% (active) | 8.95% (active) | 39 |  | 12.1 | -3.96% (active) | 41.9% | 14% | 77.4
